# This is a sample that favours compounds with a hit; in the whole collection about 5.1% have one here.
# RAM inhibit: yeast RAM network inhibition; 1.8% of 190,000 active; inhibition, % at 50 µM; S. cerevisiae dse1pr::URA3 reporter, 5-FOA growth OD615, 2 d; analog-sensitive cbk1-as2 kinase mutant strain; AID 868;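 active = inhibition above a set limit, 3 SD over mean compound inhibition, cut at about 8.4% in these data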;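 also: 0% = DMSO-only wells with no growth and 100% = 10 µM 1-NA-PP1 full growth; inhibition rescues growth on 5-FOA so higher OD means more RAM inhibition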
# Cl transport mod: modulators of human KCC2 chloride dependent transport; 2.2% of 190,000 active; KCC2 cells, thallium flux FluoZin-2 fluorescence; B-score of Tl+ flux slope (higher = more flux/activation; lower = inhibition) at 10 µM; Q9H2X9;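 active = thallium flux slope and its plate-corrected score both differing from the plate sample mean at a set confidence after two filtering rounds, in either direction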;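 also: slope of fluorescence scaled to starting intensity during 10 to 20 s after thallium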
# S1P3 antagonist: S1P3 (human) receptor antagonism; Q99500; CHO S1P3 NFAT-BLA reporter, FRET fluorescence, antagonist mode; inhibition, % at 4.98 µM; 0.27% of 170,000 active;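 active = inhibition above the plate cutoff, the mean inhibition of test wells on that plate plus 3 SD, cut at about 28% in these data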;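 also: cells challenged with S1P at its EC80 of 0.8 µM; blue over green emission ratio from cleaved BLA substrate after 4 h stimulation; 0% = S1P-stimulated wells and 100% = unstimulated DMSO-only wells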
# Target sequence (Q99500 whole entry, looked up): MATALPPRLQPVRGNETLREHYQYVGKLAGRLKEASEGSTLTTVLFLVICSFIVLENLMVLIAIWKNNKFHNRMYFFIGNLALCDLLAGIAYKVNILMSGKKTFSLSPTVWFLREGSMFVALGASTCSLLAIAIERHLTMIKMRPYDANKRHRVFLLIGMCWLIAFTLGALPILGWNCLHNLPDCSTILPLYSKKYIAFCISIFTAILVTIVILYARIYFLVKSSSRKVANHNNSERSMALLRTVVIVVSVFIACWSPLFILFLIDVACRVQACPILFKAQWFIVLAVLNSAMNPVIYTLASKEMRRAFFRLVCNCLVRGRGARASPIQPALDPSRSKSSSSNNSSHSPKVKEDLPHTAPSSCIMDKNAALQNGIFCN
# ROMK primary: human ROMK K+ channel modulation, primary screen. P48048. Tet-inducible ROMK, thallium flux fluorescence; actives lie on both sides. B-score at 10 µM. 2% of 130,000 active;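 active = signal ratio slope over the read window, or its plate-corrected B-score, at least 3 SD from the plate mean, either direction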;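 also: B-score of the F/F0 ratio slope over 7 to 12 s after thallium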
# S1P4 ag: agonists of human S1P4 receptor | AID 1509 | S1P4-expressing cell line, agonist reporter assay | activation, % at 4.98 µM | 0.35% of 220,000 active; in the data active = activation above about 11%;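 also: 0% = DMSO vehicle and 100% = reference agonist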
# S1P4 antag: blocks the human S1P4 receptor; AID 1510; inhibition, % at 4.98 µM; S1P4-expressing cells, antagonist mode, reporter read-out; 0.26% of 220,000 active; O95977; in the data active = inhibition above about 29%;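 also: 0% = wells stimulated with agonist and 100% = vehicle wells without agonist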
# ROMK hit retest: confirmation of human ROMK potassium channel modulators; 54% of 3,000 active; normalized thallium flux (F/F0 slope) at 10 µM; ROMK thallium flux, fluorescence ratio; active compounds read low; AID 1917; shares compounds with ROMK primary;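 active = Flux at 10 µM at least 3 SD below or above vehicle control mean in one or both replicates; inconclusive = no clear call, values can overlap the other calls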
# The depositor's hits bear a star; i = inactive; ? = inconclusive; nt = no result shown.
SMILES,RAM inhibit,Cl transport mod,S1P3 antagonist,ROMK primary,S1P4 ag,S1P4 antag,ROMK hit retest
N#Cc1c(Nc2ccc(Cl)cc2)s[nH]c1=O,nt,-2,-9,-12*,0,13,0.065*
NS(=O)(=O)c1ccc(CCNC(=O)CCCCCn2c(=S)[nH]c3ccc(Br)cc3c2=O)cc1,2,1.2,-12,0.28,2,-25,nt
CCC(=O)NC1OC(CO)C(O)C(O)C1O (stereo not given),0,-0.081,-5,-2.4*,2,-12,0.073
CC(C)(C)c1ccc(S(=O)(=O)N(CCCN2CCOCC2)Cc2cccs2)cc1,-1,0.12,1,-3.5*,3,9,0.052*
COc1ccccc1N1CC=C(c2cccc([N+](=O)[O-])c2)NC1=O,nt,0.99,0,-0.71,0,13,nt
Cc1ccc(S(=O)(=O)N2CCCN(c3nc4cc(C)ccc4cc3C#N)CC2)cc1,5,0.15,nt,nt,2,-13,0.074
CC1C/C(=C/c2cccs2)C(=O)/C(=C/c2cccs2)C1 (stereo not given),8,0.25,8,2.9*,1,-3,0.071
CC1CCCCC1NC(=O)/C(C#N)=C/c1ccccc1F (stereo not given),-1,0.12,0,-5.8*,0,8,0.043*
O=S1CCCSC1c1cccnc1 (stereo not given),1,0.98,nt,0.057,1,-1,0.076
CCN(CC)C(=O)CC(c1cc(OC)c(OC)c(OC)c1)c1c(OC)cc(OC)c2c(-c3ccccc3)cc(=O)oc12 (stereo not given),nt,-1.3,nt,nt,nt,nt,nt
COC(=O)c1c(NC(=O)CN2CCN(c3cccc(Cl)c3)CC2)sc(C)c1C,2,0.73,4,0.19,-2,-15,nt
CCOC(=O)C1(Cc2cccc(F)c2)CCN(C(=O)Cn2cnnn2)CC1,nt,-1,-7,nt,0,8,nt
C/C(=N/NC(=O)c1cnccn1)c1cccs1,3,-0.02,2,nt,1,12,nt
O=c1c2ccccc2nnn1CSc1nnc(C2COc3ccccc3O2)n1-c1ccccc1 (stereo not given),6,-1.4,-17,-2.9*,0,-5,0.042*
CC/C(=N\NC(=O)c1csc(C)c1C)c1cccs1,1,1.6,nt,nt,-1,1,nt
CN=c1scc(C)n1/N=C/c1ccc(O)cc1O,2,nt,4,nt,-1,-13,?
CC(=O)Nc1ccc(S(=O)(=O)N2c3ccccc3C(C)=CC2(C)C)cc1,0,0.13,5,2.1*,-1,1,0.086
Cn1c(=O)c2c(SCC(=O)N3CCCc4ccccc43)nc(C3CC3)nc2n(C)c1=O,3,-1.1,-19,nt,0,-1,0.071
COc1ccc(-c2cc3nc4ccccc4n3c(N)c2C#N)cc1,nt,-0.024,-5,nt,0,8,nt
Cc1ccc2c(c1)Oc1ccc(NC(=O)CCl)cc1C(=O)N2,4,-0.57,-24,-0.63,-1,2,nt
O=Cc1c[nH]c2ccc(S(=O)(=O)N3CCOCC3)cc12,3,-0.5,0,-0.066,0,14,nt
Cc1nc2ccccn2c1C(=O)N=Nc1c(O)n(CCC(C)C)c2ccccc12,3,-0.69,-5,nt,1,-16,nt
CC1(C)Cc2c(c(N3CCCC3)nc3sc4c(N5CCNCC5)ncnc4c23)CO1,nt,0.45,-5,nt,1,-20,nt
C=CCSc1nnc(CC(OC)OC)n1-c1ccccc1,2,1,-11,0.61,-1,5,nt
CCCNC(=O)c1cc(-c2ccc(Br)cc2)on1,2,-0.65,10,nt,1,12,0.08
SMILES,RAM inhibit,Cl transport mod,S1P3 antagonist,ROMK primary,S1P4 ag,S1P4 antag,ROMK hit retest
Cc1c(N2C(=O)CSC2c2ccc(F)cc2)c(=O)n(-c2ccccc2)n1C (stereo not given),nt,0.02,-12,nt,1,-6,nt
Clc1cc(Br)ccc1OCCCNCc1ccccc1,1,-1.3,0,-4.3*,-2,-2,0.059*
CN(Cc1cnccn1)C(=O)CC1C(=O)NCCN1Cc1c(F)cccc1Cl (stereo not given),nt,0.43,-21,nt,0,-1,nt
Cc1onc(-c2ccccc2)c1C(=O)N/N=C/c1cccc(O)c1,0,-0.42,-7,nt,1,-5,nt
COC(=O)NNC(=S)NCc1ccccc1,2,1.1,-13,-0.21,0,7,nt
N#C/C(=C\c1cn(-c2ccccc2)nc1-c1cc2ccccc2o1)c1nc2ccccc2[nH]1,5,i,-8,-3.5*,1,-16,0.048*
O=[N+]([O-])c1ccc2nc(CCCc3nc4ccc([N+](=O)[O-])cc4[nH]3)[nH]c2c1,1,nt,-11,-6.9*,1,-1,0.027*
COc1ccccc1N1CCN(C2CCN(C3CCC(c4ccccc4)CC3)CC2)CC1 (stereo not given),0,0.28,-7,-3.1*,1,9,0.061*
COc1ccccc1CN(C)CC(=O)NC1CCCc2ccccc21 (stereo not given),0,-2,-14,-1.2,2,2,nt
CN1/C(=C/C=C(C#N)C#N)C=Cc2ccccc21,nt,-0.7,5,nt,-2,1,0.047*
O=Cc1s/c(=N\S(=O)(=O)c2ccccc2)n(CCCCl)c1Cl,4,-2.6,-2,-6.1*,-1,-2,0.043*
COc1ccccc1NC(=O)c1cc(Br)ccc1Cl,0,-0.36,5,0.0014,3,4,nt
Oc1[nH]c2ccccc2c1N=Nc1ncnc2c1oc1ccccc12,nt,0.8,-9,-0.012,0,4,nt
Cc1cc(CNCc2c(C(=O)N3CCCCCCC3)nc3ccc(Cl)cn23)nn1C,0,0.068,-6,1.9*,0,-25,0.081
COC(=O)CC1C(=O)NCCN1C(=S)Nc1ccc(F)cc1 (stereo not given),nt,-0.69,-4,nt,0,5,nt
O=C(Nc1ccc2c(c1)OCO2)c1ccc(Br)c(S(=O)(=O)N2CCCC2)c1,3,-1.4,18,-2.9*,-1,-23,0.066*
CC(C)Sc1nc2sc3c(c2c2nnc(SCC(=O)NCc4ccco4)n12)CCCC3,6,0.83,-6,nt,3,-20,nt
O=C1ON=C(c2cccc([N+](=O)[O-])c2)/C1=C/c1ccc(O)cc1,-1,-0.18,-26,-4.6*,1,-9,0.065*
O=S(=O)(c1cccs1)N1CCN(S(=O)(=O)c2cccs2)CC1,6,-0.68,-3,0.86,3,6,nt
O=C1c2ccccc2S(=O)(=O)N1CC1CC(c2ccccc2)=NO1 (stereo not given),3,nt,15,2.1*,1,-5,0.068*
COc1ccc(NC(=O)c2cc(-c3ccccc3OC)on2)cc1,2,-5.9,-8,1.1,0,6,nt
CCCS(=O)(=O)N1CCC(C(=O)NCCCN2CCC(Cc3ccccc3)CC2)CC1,0,-1.7,nt,-4.3*,-1,3,0.077
Cc1ccc(-n2cc(CN3CCC(CO)(Cc4cccc(C(F)(F)F)c4)CC3)cn2)cc1,1,0.48,-7,-2.5,-1,8,nt
